NPC1 promoter act – qHTS Assay for NPC1 Promoter Activators; Huh7 NPC1 promoter luciferase reporter, 24 h; Potency, µM (titrated, usually from 9.22 µM), hits mostly activators; actives 2.4% (n = 320,000); AID 485313, 2010; note: nearly all actives have a fitted effect of over 60% in size
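Stably transfected Huh7 (NPC1 promoter→luciferase), 1500 cells/well in Opti-MEM + 10% FBS, 2 h settle, then compound 24 h at 37 °C. Luminescence after 10 min with Amplite reagent.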
SMN2 splice up – qHTS Assay for Enhancers of SMN2 Splice Variant Expression; actives 2.8% (n = 210,000); HEK293 SMN2-luciferase splicing reporter, luminescence, 30-36 h; Potency, µM (doses to about 46.1 µM), hits mostly activators; note: nearly all actives have a fitted effect of over 55% in size
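qHTS luciferase splicing reporter: luminescence rises when SMN2 exon 7 is included in transfected HEK293 cells. Compound exposure lasted 30-36 h at 37C, with 4.5 mM final sodium butyrate as control, followed by a ONE-Glo read.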
ELG1 genotox – qHTS screen for small molecules that induce genotoxicity in human embryonic kidney (HEK293T) cells expressing luciferase-tagged ELG1 | Potency, µM (doses to about 46 µM), hits mostly activators | AID 504466, 2011 | actives 1.3% (n = 330,000) | HEK293T ELG1-luciferase reporter, luminescence, 16 h; note: nearly all actives have a fitted effect of over 60% in size
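Quantitative HTS format in 1536-well plates. HEK293T ELG1-luciferase reporter cells receive test compound and are incubated 16 hr at 37 °C, 5% CO2; ONE-Glo added, 30 min room temperature, then luminescence read.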
FLuc modulator – qHTS profiling assay for firefly luciferase inhibitor/activator using purifed enzyme and Km concentrations of substrates (counterscreen for miR-21 project) | Luciferin 4-monooxygenase (Photinus pyralis), P08659 | purified FLuc, Km substrates, luminescence inhibition | Potency, µM (top dose mostly 57.5 µM), most hits filed as inhibitors | actives 6.9% (n = 360,000) | AID 588342, 2011; note: nearly all actives have a fitted effect of over 55% in size
Target sequence (P08659 whole entry, looked up): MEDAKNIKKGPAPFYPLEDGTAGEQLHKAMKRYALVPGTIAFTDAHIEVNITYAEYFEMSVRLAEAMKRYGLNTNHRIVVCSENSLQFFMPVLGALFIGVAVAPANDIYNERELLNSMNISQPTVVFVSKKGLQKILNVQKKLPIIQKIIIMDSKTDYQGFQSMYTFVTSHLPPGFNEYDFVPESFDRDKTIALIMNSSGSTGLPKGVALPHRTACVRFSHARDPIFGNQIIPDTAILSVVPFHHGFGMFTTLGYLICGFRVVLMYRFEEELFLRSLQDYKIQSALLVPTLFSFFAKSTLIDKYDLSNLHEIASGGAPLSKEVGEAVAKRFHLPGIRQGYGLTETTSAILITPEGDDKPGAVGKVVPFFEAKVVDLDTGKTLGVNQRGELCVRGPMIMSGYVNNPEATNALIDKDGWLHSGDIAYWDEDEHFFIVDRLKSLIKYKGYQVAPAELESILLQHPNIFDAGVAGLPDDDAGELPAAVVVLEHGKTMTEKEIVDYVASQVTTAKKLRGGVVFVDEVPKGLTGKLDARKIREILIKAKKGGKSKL
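Purified P. pyralis luciferase, 10 nM final, with Km-level 10 uM D-luciferin and 10 uM ATP in 50 mM Tris acetate pH 7.5, 10 mM Mg acetate, 0.01% Tween-20, 0.05% BSA; 6-point qHTS titration about 60 µM downward; luminescence read.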
Rab9 promoter act – qHTS Assay for Rab9 Promoter Activators | Potency, µM (series often up to 9.22 µM), actives largely listed as activators | Huh7 Rab9 promoter-luciferase reporter, luminescence, 24 h | actives 2.8% (n = 320,000) | AID 485297, 2010; note: nearly all actives have a fitted effect of over 60% in size
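Luminescence from Amplite-detected luciferase (10 minutes, ambient) reports Rab9 promoter activation. Before that, stable Rab9-luciferase Huh7 cells (1500/well, reduced-serum OP-MEM I plus 10% FBS) were exposed to compound for 24 hours at 37C.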
Large screens that a line does not name were inactive. Compounds with a hit are over-represented: about 7.5% of the library has one in this group of screens. Calls come from the whole dose curve; as a rule, active = well fitted curve in the direction sought with a large enough effect; inconclusive = small, poorly fitted or top-dose-only effect, or another doubt; inactive = no such curve, though single readings can be large; an effect the other way counts as inactive or inconclusive.

Cc1ccnc(NC(=O)c2cc3cc(F)ccc3s2)c1	NPC1 promoter act 2.24µM, ELG1 genotox inconclusive, FLuc modulator 2.69µM, Rab9 promoter act 1.41µM (no result: SMN2 splice up)
C/C(CC(=O)N1CCCC1)=N\NC(=O)c1cc2ccccc2cc1O	FLuc modulator 15µM (no result: SMN2 splice up)
COc1ccc(-c2nc(SCC(=O)NCC3CCCO3)c(-c3ccc(Cl)cc3)[nH]2)cc1 (stereo not drawn)	none (no result: NPC1 promoter act, ELG1 genotox, Rab9 promoter act)
Cc1ccc2nc(-c3cc(-c4ccccc4)no3)cn2c1	NPC1 promoter act 0.79µM, ELG1 genotox 0.26µM, FLuc modulator 0.21µM, Rab9 promoter act 0.25µM (no result: SMN2 splice up)
O=C(Nc1ccc(Cl)cc1)C1=Cc2cc(Cl)ccc2OC1	none
C(=N\NC1=Nc2cccc3cccc1c23)/c1ccccn1	ELG1 genotox inconclusive, FLuc modulator 1.5µM
CCn1c(C(=O)OC)cc2c1ccn2-c1ccc(F)cc1	NPC1 promoter act inconclusive, SMN2 splice up 16µM, ELG1 genotox 16µM, FLuc modulator 9.5µM, Rab9 promoter act inconclusive
CCc1cccc2c(C(=O)CSc3nnc(C4CC4)o3)c[nH]c12	none (no result: SMN2 splice up)
CCc1c(C(=O)N/N=C/c2ccsc2)csc1C	FLuc modulator inconclusive
Cc1noc(C(=O)Nc2cc(Cl)ccc2O)c1Cl	none (no result: SMN2 splice up)
O=C(/C=C/c1ccccc1)Nc1cccc(S(=O)(=O)Nc2ccccc2F)c1	FLuc modulator 6.75µM
CC(=O)c1ccc(OCc2cc(C(=O)N3CCOCC3)no2)cc1	NPC1 promoter act inconclusive, ELG1 genotox inconclusive, FLuc modulator 17µM, Rab9 promoter act inconclusive (no result: SMN2 splice up)
O=C1S/C(=C\C=C\c2ccco2)C(=O)N1c1ccccc1	NPC1 promoter act inconclusive, FLuc modulator inconclusive, Rab9 promoter act inconclusive
COc1cc(C)ccc1OCc1cc(C(=O)N2CCC(c3ccc(F)cc3)C2)no1 (stereo not drawn)	NPC1 promoter act 2.24µM, ELG1 genotox inconclusive, FLuc modulator 7.57µM, Rab9 promoter act 2.24µM (no result: SMN2 splice up)
COc1ccc(NC(=O)c2ccccc2NC(=O)CSc2ccccc2)cc1	NPC1 promoter act inconclusive, Rab9 promoter act inconclusive (no result: SMN2 splice up)
O=C(N/N=C/c1ccco1)c1cc(C2CC2)[nH]n1	NPC1 promoter act inconclusive, ELG1 genotox inconclusive, FLuc modulator 13.5µM, Rab9 promoter act inconclusive (no result: SMN2 splice up)
CN(C(=O)COC(=O)c1cc2ccccc2cc1O)C1CCCCC1	FLuc modulator 19µM (no result: SMN2 splice up)
OCc1cc2c(cn1)[nH]c1ccccc12	none (no result: NPC1 promoter act, ELG1 genotox, FLuc modulator, Rab9 promoter act)
COc1ccc(C(=O)c2ccccc2)c(O)c1	ELG1 genotox inconclusive, FLuc modulator inconclusive
Cc1ccnc2c1ccc1cccnc12	none (no result: SMN2 splice up)
O=C(c1ccc2nc(Cc3cccc(Cl)c3)oc2c1)N1CCOCC1	NPC1 promoter act inconclusive, ELG1 genotox inconclusive, FLuc modulator 16.9µM, Rab9 promoter act inconclusive (no result: SMN2 splice up)
CCOC(=O)c1ccc(-n2c(=S)sc3c(=O)[nH]c(C)nc32)cc1	none
Cn1ccnc1SCC(=O)c1cccc(Br)c1	ELG1 genotox inconclusive, FLuc modulator 15µM, Rab9 promoter act inconclusive
CC(C)(C)c1ccc(OCc2nc3ccccc3n2CCOc2ccccc2)cc1	none (no result: NPC1 promoter act, ELG1 genotox, Rab9 promoter act)
COc1ccc(-c2noc(-c3ccccc3C(=O)NCc3ccco3)n2)cc1OC	FLuc modulator 19µM
Cc1ccc(-c2nc3cccnc3s2)cc1NS(C)(=O)=O	NPC1 promoter act inconclusive, ELG1 genotox inconclusive, FLuc modulator 13.5µM, Rab9 promoter act inconclusive (no result: SMN2 splice up)
c1cncc(-c2nc(NCC3CCCO3)c3ccccc3n2)c1 (stereo not drawn)	none (no result: SMN2 splice up)
OC1CCN(Cc2ccc(OCc3ccccc3)cc2)CC1	NPC1 promoter act 2µM, ELG1 genotox inconclusive, FLuc modulator 11µM, Rab9 promoter act inconclusive (no result: SMN2 splice up)
COc1ccc(C(=O)Nc2ccc([N+](=O)[O-])cn2)c(OC)c1	NPC1 promoter act 1.1µM, ELG1 genotox 1.2µM, FLuc modulator 0.3µM, Rab9 promoter act 0.45µM (no result: SMN2 splice up)
O=C(N/N=C/C(Cl)=C/c1ccccc1)c1ccncc1	FLuc modulator 16.9µM
O=C(Nc1nc(-c2cccnc2)cs1)c1ccc([N+](=O)[O-])cc1	none (no result: SMN2 splice up)
O=C1NCCN/C1=C\C(=O)c1ccc(Br)cc1	NPC1 promoter act 1.3µM, ELG1 genotox 10µM, FLuc modulator 9.5µM, Rab9 promoter act 1.3µM (no result: SMN2 splice up)
COc1ccccc1NC(=O)CC(=O)c1ccccc1	FLuc modulator inconclusive (no result: SMN2 splice up)
CCOC(=O)c1cnn(-c2cc(C)nc3c(-c4ccccc4)c(C)nn23)c1N	none

Screening data from PubChem BioAssay.
